These results are taken from PubChem BioAssay AID1259415 (National Center for Advancing Translational Sciences (NCATS), 2018).

The whole screen tested about 410,000 compounds, of which about 18,000 (4.4%) were called active. Not shown: some 7% with an inconclusive outcome. The sample holds actives, similar compounds and a random draw of the others, so the mix is not that of the screen. Cut-off read from the data, not from the text of the source: active = activity change below about -60%; inconclusive = no clear call, values can overlap the other calls; inactive = above about -39%.
% is set by controls: 0 for no effect and ±100 for the full control effect.

The assay can be described thus: qHTS Assay for inhibitors of the human cytomegalovirus (HCMV). To be noted: HFF cells, HCMV-luciferase reporter, 72 h; at 57.5 µM; stronger effect = lower value. The method, boiled down: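 Steps: HFFs plated, 16 h 37C; compounds added; HCMV-luciferase added to MOI 1 PFU/cell; 72 h 37C; OneGlo reagent, 5 min room temperature; luminescence read, normalized to controls.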
Take `C=CCn1c(O)c(/C=N/N2CCOCC2)c(=O)[nH]c1=S`: the activity change, negative = inhibition is -8.35% (inactive). For the compound `Cc1nc2ccc(S(=O)(=O)NC(C(=O)NCc3ccccc3Cl)C(C)C)cc2s1` (stereo unspecified), the activity change, negative = inhibition was -12.9% (inactive). The figure for `OCC1(CCc2ccccc2)CCN(Cc2ccc3nsnc3c2)CC1` is 13.2% (inactive); for `Cc1cccc2cc3c(N)c(C(=O)N4CCCc5ccccc54)sc3nc12` it is -66.1% (active). The figure for `COC(=O)C(C)C1Sc2ccccc2NC1=O` (stereo unspecified) is -14.8% (inactive); for `Cc1c(CN2CCC(CO)(CCOc3ccccc3)CC2)[nH]c2ccc(Cl)cc12` it is -92.5% (active); for `Cc1coc(C)c1C(=O)CC1(O)C(=O)N(C)c2ccc(Cl)cc21` (stereo unspecified) it is 0% (inactive).

Turning to `O=C(NC1CCCCC1)N1Cc2cc(N3CCCCC3)ccc2-n2nncc2C1`, the activity change, negative = inhibition is 40.9% (inactive). The figure for `Cc1cc(NC(=O)CC(C)C)cc(-c2nc3ncccc3o2)c1O` is 5.83% (inactive).

Take `CN1CCN(C(CNC(=O)c2ccccc2F)c2ccc3c(c2)OCO3)CC1` (stereo unspecified): the activity change, negative = inhibition is 12.6% (inactive). As to `CCN(CC)c1ccc(NC(=O)CN2CCN(CC(=O)Nc3ccc(Cl)cc3)CC2)cc1`, the activity change, negative = inhibition was 18% (inactive).

Regarding `O=C(NCc1ccccc1Cl)C1=Cc2cc(Br)ccc2OC1`, the activity change, negative = inhibition is -3.65% (inactive). The figure for `COCCCNC(=O)/C(C#N)=C/c1c(N2CCCCCC2)nc2ccccn2c1=O` is -37.9% (inactive). Turning to `O=C(NCc1ccccc1)C1=C[C@@H](C2CCCCC2)C[C@@H](OCc2ccc(CO)cc2)O1`, the activity change, negative = inhibition was -86.3% (active). The figure for `CS(=O)(=O)c1ccc(-c2nnc(NC(=O)c3ccc4c(c3)OCCO4)o2)cc1` is -0.462% (inactive); for `CC1CCCCN1Cc1c(O)ccc2c(=O)c(-c3cccc(Cl)c3)c(C(F)(F)F)oc12` (stereo unspecified) it is 11.3% (inactive).

As to `COCCNC(=O)c1ccc(-n2c(SCc3cccnc3)nc3ccccc3c2=O)cc1`, the activity change, negative = inhibition was -38.3% (inactive).

As to `CC(C)C[C@H]1CN([C@@H](Cc2ccccc2)CN2CCC[C@@H]2CN2C(=O)C(=O)NC[C@@H]2Cc2ccc(O)cc2)C(=O)C(=O)N1CCc1ccccc1`, the activity change, negative = inhibition is -26.7% (inactive). The figure for `COc1ccc(S(=O)(=O)N2CCN(c3ccc(F)cc3)CC2)cc1-c1noc(C)n1` is -18.6% (inactive); for `CNS(=O)(=O)c1ccc(NC(=O)Nc2ccc3c(c2)OCO3)cc1` it is 61.9% (inactive); for `COc1cc(-c2cc3n(C)c(C)c(CCC(=O)Nc4ccc(F)cc4)c(=O)n3n2)cc(OC)c1OC` it is -22.9% (inactive). Turning to `CCOC(=O)c1ccc(NC(=O)c2c(NCc3cccs3)sc3c2CCCC3)cc1`, the activity change, negative = inhibition was -7.9% (inactive). The figure for `CC1=Nc2cc(C(=O)N3CCC(C)CC3)ccc2Sc2ccc(Cl)cc21` is -34.1% (inactive).

As for `C=Cc1ccc(Cn2c(C(=O)O)c(CNC3CCCC3)c3ccc(C)cc32)cc1`, the activity change, negative = inhibition was -2.87% (inactive).

For `CC(=O)c1ccc(S(=O)(=O)N2CCN(c3nc4c(C)c(C)ccc4cc3C#N)CC2)cc1`, the activity change, negative = inhibition was -87.3% (active). Consider `N#Cc1ccccc1Cn1cnc2nc3c(cc2c1=O)CCCC3`, for which the activity change, negative = inhibition is 21.2% (inactive).

For `COC(=O)c1ccccc1NC(=O)c1cnn(-c2ccc(F)cc2)c1-n1cccc1`, the activity change, negative = inhibition is -4.4% (inactive).

Regarding `O=C(NCCc1ccc(F)cc1)c1ccc2nccnc2c1`, the activity change, negative = inhibition was 104% (inactive). The figure for `COc1ccccc1-c1ccc([C@@H]2C[C@H]3[C@H](CON3C)CN2S(=O)(=O)c2cc(Cl)cc(Cl)c2)cc1` is 8.41% (inactive).

As for `O=C(Nc1ccc(-c2nc3cc(NC(=O)c4ccccc4Cl)ccc3o2)cc1)c1ccccc1Cl`, the activity change, negative = inhibition is -35.6% (inactive). As to `Cc1n[nH]c(=O)nc1N/N=C/c1cccs1`, the activity change, negative = inhibition was 11.4% (inactive).

Take `CCc1nn(CC(=O)N2CCN(c3ccc(Cl)cc3)CC2)c(=O)c2cc3occc3n12`: the activity change, negative = inhibition was -13.8% (inactive). For the compound `COc1ccccc1-c1cc2nc(C)c(CCC(=O)NC3CCCCC3)c(C)n2n1`, the activity change, negative = inhibition was -7.07% (inactive).

For the compound `COc1ccccc1-c1cc(C(F)(F)F)nc(S(=O)(=O)CCCC(=O)Nc2cc(C)ccc2O)n1`, the activity change, negative = inhibition is 7.44% (inactive). Regarding `COc1cc(OC)cc(C(=O)Nc2ccc3nc(Nc4cccc(C(F)(F)F)c4)cc(C)c3c2)c1`, the activity change, negative = inhibition was -92.6% (active).

Take `COc1ccc2c(c1)C(=C(C#N)C#N)C(=O)N2CCc1ccccc1`: the activity change, negative = inhibition is 32.5% (inactive). Turning to `OC(c1ccccc1)(c1ccccc1)C1CCN(CCCOc2ccccc2)CC1`, the activity change, negative = inhibition is 2.18% (inactive).

Regarding `Oc1c(C(c2ccc(F)cc2)N2CCN(Cc3ccccc3)CC2)sc2nc(-c3ccco3)nn12` (stereo unspecified), the activity change, negative = inhibition was -3% (inactive). Turning to `C=CCN1C(=O)C(Cc2ccc(OCC)cc2)SC1=Nc1ccc(C(=O)O)cc1` (stereo unspecified), the activity change, negative = inhibition was 10.9% (inactive). The figure for `CCc1ccc(C(=O)CC2(O)C(=O)N(CCc3ccccc3)c3ccc(Br)cc32)cc1` (stereo unspecified) is -104% (active). On to `Cc1ccc(NC(=O)CS(=O)CC(=O)N(c2ccccc2)C(C)C(=O)NC2CCCC2)cc1` (stereo unspecified), for which the activity change, negative = inhibition was 4.37% (inactive). The value for `CCCOc1ccc(C2c3c(-c4ccccc4O)n[nH]c3C(=O)N2Cc2cccnc2)cc1` (stereo unspecified) was 8.52% (inactive); that for `CCOC(=O)c1cccc(NC(=O)c2cc(S(=O)(=O)N3CCCC(C)C3)cn2C)c1` (stereo unspecified) was -10.5% (inactive). As for `CC(C)(C)C(=O)CCN1C(=O)C2(OCCO2)c2ccccc21`, the activity change, negative = inhibition is 1.52% (inactive). As for `COc1ccc(C(=O)Nc2onc3c2CCCC3)cc1`, the activity change, negative = inhibition was 1.09% (inactive). Turning to `O=C1C=C(c2ccc(Cl)cc2)C(=O)N1Nc1ccccc1`, the activity change, negative = inhibition is -97.6% (active). In the case of `CCCSc1ncc(Cl)c(C(=O)Nc2sc3c(c2C(=O)NCCOC)CCCC3)n1`, the activity change, negative = inhibition was -24% (inactive). The figure for `Cc1ccc(Cl)cc1NC(=O)C1CCN(S(C)(=O)=O)CC1` is 22% (inactive); for `CC(C)c1ccc(S(=O)(=O)Nc2ccc(O)c(Sc3nc4ccccc4s3)c2)cc1` it is -0.0854% (inactive); for `CCOc1cc(-c2noc(CCC(=O)N3CCOCC3)n2)ccc1OC` it is 2.89% (inactive). Turning to `CCCCCn1c(=O)[nH]c2cc(C(=O)NCCCN3CCCCC3C)ccc2c1=O` (stereo unspecified), the activity change, negative = inhibition is -19.8% (inactive).

For `S=C(NCC1CCCO1)N1CCN(c2ccc(Cl)c(Cl)c2)CC1` (stereo unspecified), the activity change, negative = inhibition was -86.4% (active).

Turning to `CSCCC(c1nnnn1C(C)(C)C)N1CCC(n2c(=O)[nH]c3ccccc32)CC1` (stereo unspecified), the activity change, negative = inhibition is -37.7% (inactive). `COc1ccc(Cn2c(=O)n(-c3ccccc3C)c(=O)c3c4c(sc32)CN(C(C)=O)CC4)cc1`: the activity change, negative = inhibition is 3.89% (inactive). The figure for `O=c1ccc2c(-c3ccccc3S(=O)(=O)O)c3ccc(O)c(O)c3oc-2c1O` is -91.7% (active).

Take `CCn1c(=O)c(=O)n(CC)c2cc(N3CCCCC3)c(NC(=O)c3ccc(Cl)cc3)cc21`: the activity change, negative = inhibition was -11.3% (inactive). As for `COc1cc(OC)cc(C(=O)Nc2c(C(=O)Nc3ccc(F)cc3)oc3ccccc23)c1`, the activity change, negative = inhibition was -7.35% (inactive).

On to `Cc1ccc2c(c1)C(O)(CC(=O)c1cccc(-n3cccc3)c1)C(=O)N2` (stereo unspecified), for which the activity change, negative = inhibition was -9.59% (inactive). The value for `CCOC(=O)c1cnc2c(C)cc(C)cc2c1Nc1ccc(N2CCOCC2)cc1` was 6.54% (inactive); that for `COc1ccc(N2CCN(c3nc(-c4ccccc4F)nc4ccccc34)CC2)cc1` was -30% (inactive); that for `Cc1[nH]c2ccc(S(N)(=O)=O)cc2c1C` was 28% (inactive).

For the compound `O=c1cc(-c2ccccc2)[nH]c2cc(F)ccc12`, the activity change, negative = inhibition was -67.4% (active). For the compound `Cc1ccn(C(CC(=O)c2ccc(Br)cc2)C(=O)O)n1` (stereo unspecified), the activity change, negative = inhibition was 18.9% (inactive). Take `CSc1ncnc2sc(C)c(C)c12`: the activity change, negative = inhibition was -17.9% (inactive). The value for `CC(=O)Nc1cccc(NC(=O)CSc2cn(CC(=O)N3CCCC3)c3ccccc23)c1` was -3.21% (inactive); that for `COc1ccccc1-c1cc(C(F)(F)F)nc(S(=O)(=O)CCCC(=O)Nc2ccc(F)cc2F)n1` was -93% (active); that for `COc1cccc(NC(=O)CN(C)C(C)C(=O)Nc2ccc(C#N)cc2)c1` (stereo unspecified) was -15.8% (inactive). The value for `CCOc1ccccc1NC(=O)Cn1c(=O)n(Cc2ccco2)c(=O)c2sc3ccccc3c21` was 30.3% (inactive); that for `Cc1nc(N2CCOCC2)c2c(C(=O)NCc3cccc(Cl)c3)c(C)oc2n1` was -10.3% (inactive).

On to `CCCCn1nc2ccccc2c1OCC`, for which the activity change, negative = inhibition was -7.88% (inactive). The figure for `Cc1cc(Nc2cccc(C(F)(F)F)c2)nc2ccc(NC(=O)c3ccc(=O)[nH]c3)cc12` is -15.4% (inactive); for `Cc1ccc(Cl)cc1N1CCN(C(=O)c2cn(C)c3ccc(S(=O)(=O)N(C)C4CCCCC4)cc3c2=O)CC1` it is 19.9% (inactive); for `CC1CCCN(S(=O)(=O)c2ccc(C(=O)Nc3nnc(-c4ccncc4)o3)cc2)C1` (stereo unspecified) it is -96.5% (active). The value for `COc1cccc(CNC(=O)CN2C(=O)CCc3cc(S(=O)(=O)N4CCOCC4)ccc32)c1` was 7.53% (inactive). As for `CC1(C)CC(=O)C=C(c2ccc3ncccc3c2)C1`, the activity change, negative = inhibition was -83.3% (active). As to `CC(C)(C)Nc1nc(-c2ccccn2)nc2ccccc12`, the activity change, negative = inhibition is -100% (active). The value for `O=C(NCc1nnnn1-c1ccc(Cl)cc1)c1ccc2c(c1)OCO2` was 21% (inactive); that for `Cc1cc(C)cc(Oc2nc3c(C)cccn3c(=O)c2/C=C(\C#N)C(=O)NC2CCS(=O)(=O)C2)c1` (stereo unspecified) was 44.8% (inactive); that for `C[C@H](CO)N1C[C@H](C)[C@H](CN(C)C(=O)c2ccncc2)OCc2ccccc2-c2c(n(C)c3ccccc23)C1=O` was -0.378% (inactive). For `CC1CCCN1CCC(C(N)=O)(c1ccccc1)c1ccccc1` (stereo unspecified), the activity change, negative = inhibition is -15% (inactive). The value for `Cn1cc(C(=O)c2ccc(Cl)cc2Cl)cc1C(=O)NN` was -23.5% (inactive). The figure for `CNC(=O)/C(C#N)=C/c1c(F)cccc1Cl` is -80.3% (active).

In the case of `O=C(Nc1cccn(Cc2c(Cl)cccc2Cl)c1=O)c1ccc(Cl)cc1`, the activity change, negative = inhibition was -83.3% (active). Consider `CCc1c(C)nc2c(OC)cccc2c1Cl`, for which the activity change, negative = inhibition is -75.4% (active). The figure for `Cc1ccc(C(=O)Nc2ccc3[nH]c(=O)c(=O)[nH]c3c2)cc1` is -0.693% (inactive); for `O=C1CCC[C@H]2[C@@H](Cc3ccccc3)[C@@H](NS(=O)(=O)c3ccc([N+](=O)[O-])cc3[N+](=O)[O-])CC[C@]23CCCN13` it is -34.8% (inactive).
